Out of some 69,000 compounds screened, about 8,600 (12%) showed an effect of 50% or more. For the sample, strong results were picked, then their nearest neighbours and some compounds at random.

This assay deals with Plasmodium berghei. Put plainly: Screen against P. berghei liver stage (PbLuc), transformed with Luciferase, at 10uM. It is filed as functional, HepG2. The conditions noted are these: tested at 10 uM.
Consider `Cc1n[nH]c(C)c1-c1cnc(CC2CCCN(S(C)(=O)=O)C2)cn1` (centres undefined), for which the INHIBITION is listed as -38.2%.
In the case of `CN1Cc2cnn(CC3CCCC3)c2C(COCC2CC2)C1` (centres undefined) it was 26.3%; in that of `CC(C)OCc1nn(C)c2c1CCN(Cc1ccco1)C2`, -16.9%; in that of `Cn1nccc1C1CCN(Cc2csc(-c3ncccn3)n2)CC1`, 11.1%.
In the case of `CCOC(=O)c1ccc(N2CCN(Cc3c(C)nn(C)c3Cl)CC2)nc1` it was 74.9%; in that of `CCn1ccnc1CN1CCN(CC(=O)NC(=O)NC2CC2)CC1`, -3.95%; in that of `O=C(N1CCCC1)N1CC[C@H]2OCC[C@@]2(COc2ncccc2F)C1`, 4.1%.
In the case of `O=C(NCC1CC1)C1=NOC2(CCN(Cc3ccc4c(c3)OCO4)C2)C1` (centres undefined), the INHIBITION is given as 6.38%.
Take `O=C(COc1cccc2c1CCC2=O)NCc1ccccc1F`: the INHIBITION came out at 1.58%.
As to `Cc1cc(-c2ccc(=O)n(C3CCN(C(=O)C4CCC4)CC3)n2)c(C)o1`, the INHIBITION was -30.9%.
`CCOCC(O)CN1CCN(C(=O)Cc2ccccc2Cl)CC1` (centres undefined): the INHIBITION was 25.6%.
As to `CN(C(=O)NCc1nccn1Cc1ccccc1)C1CC1`, the INHIBITION was determined as 46.4%.
To `CSCCC(=O)N1C[C@@H](C)[C@](O)(C(C)C)C1` belongs 22.5%.
To `CCOCC1CN(C(=O)c2ccncn2)Cc2cnn(C)c21` (centres undefined) belongs 1.48%; to `Cn1nc(C(=O)NC2CC(C)(C)NC(C)(C)C2)cc1NC(=O)C1CC1`, 21.8%.
In the case of `Cn1cc(CN2CCCC23CCN(Cc2nccn2C)CC3)cn1` it was 8.67%.
Regarding `CCN1CCC(c2nc3ccc(NC(C)C)cn3n2)CC1`, the INHIBITION amounted to 26.4%.
On to `Cc1nc(C(=O)N2CCCC2c2c(C)nn(C)c2Cl)ccc1C#N` (centres undefined), for which the INHIBITION is reported as 0.914%.
To `COCc1nc(C(=O)N2CCCC(n3nc(C)nc3C)C2)cs1` (centres undefined) belongs 26.4%.
In the case of `CCN1CCN(Cc2c(C3CCCC3)[nH]c3ncccc23)CC1` it was 20.4%; in that of `CSC(C)(C)CNC(=O)NC1CCN(CC(F)F)CC1`, 33.7%.
To `CN1CC2(CCN(Cc3ccoc3)CC2)COc2ccccc2S1(=O)=O` belongs 13.7%; to `CC(CNC(=O)Nc1cn[nH]c1)N1CCCC1` (centres undefined), -21.9%.
As to `Cn1cnnc1S(=O)(=O)C1CCN(C(=O)c2cccs2)CC1`, the INHIBITION is listed as 41.8%.
For the compound `COc1cc(CN2CCCC2)ccc1Oc1ccc2c(c1)CC(CN)O2` (centres undefined), the INHIBITION was 69%.
To `C=c1ccoc1=C1NN=C(CNC2CCCN(c3cccnn3)C2)O1` (centres undefined) belongs 56.05%.
To `CC1=Nc2c(c(O)nn2C(C)C)C(c2cccnc2)S1` (centres undefined) belongs -3.19%; to `Cc1cnc2c(S(=O)(=O)N(C)C3CCS(=O)(=O)C3)cccc2c1` (centres undefined), 22.3%.
In the case of `c1cc(C2CCN(Cc3ccc4c(c3)OCO4)CC2)ccn1` it was 19.4%; in that of `Cn1nccc1CN1CCCC(COc2ccccc2F)C1` (centres undefined), 17.4%.
`CCCNC(c1ccc(F)cc1)c1cccnc1` (centres undefined): the INHIBITION is given as 42.1%.
`CC(CNC(=O)c1ccc(=O)[nH]n1)N1CCc2ccccc21` (centres undefined): the INHIBITION is 53%.
In the case of `Cc1noc(Cl)c1CCC(=O)N1CCC(Nc2cccnn2)CC1` it was -5.07%; in that of `Cc1cccc(C)c1NC(=O)c1cccc(CN2CCCC2C)c1` (centres undefined), 41.5%; in that of `NCCCn1nc(C(F)(F)F)c2c1CCC2`, 27.8%.
In the case of `COc1ccc(CSc2nnc(N)n2C2CC2)cc1Cl` it was 46.3%.
To `COc1ccc2c(c1)NC(C1CCNCC1)NS2(=O)=O` (centres undefined) belongs 19.3%.
Consider `Cc1ccc(C(NC(=O)CCCN2CCCCC2)C(=O)O)cc1` (centres undefined), for which the INHIBITION is on record as -18.9%.
With `O=C(NCCCO)c1nnsc1-c1ccc(Cl)cc1`, the INHIBITION was found to be 31.7%.
To `COc1ccc(-n2cc(CNC(=O)c3cscn3)nn2)cc1` belongs -27.3%; to `Cc1cc(CN2CCCN(c3ccc(C#N)cc3)CC2)no1`, 29.17%.
In the case of `Cc1noc2nc(C3CCN(Cc4ccncc4)CC3)cc(C(F)F)c12`, the INHIBITION amounted to 44.9%.
For `COc1cc(CN2CCC(O)(c3ccc(C)cn3)CC2)cc(Cl)c1OC`, the INHIBITION stood at 51.3%.
On to `CCC(Nc1nc(C(C)C)nc2c1cnn2C)c1ccc(O)cc1` (centres undefined), for which the INHIBITION stood at 15.5%.
On to `CC(C)CN(CCc1ccccc1)Cc1nc2c(cnn2C)c(=O)[nH]1`, for which the INHIBITION is listed as 29.2%.
As to `O=C(NC1CCCOc2cc(Cl)ccc21)c1ccc(=O)[nH]n1` (centres undefined), the INHIBITION worked out at -10.9%.
In the case of `CCSc1ccc(C(=O)N2CC[C@](O)(CC)[C@H](O)C2)s1` it was 53.9%; in that of `CCS(=O)(=O)N1CCN(CCn2cccn2)c2nc(C)ccc2C1`, 26.3%; in that of `O=C1NCCN2CCN(C(=O)NCCc3ccccc3)CC12` (centres undefined), 61.1%.
To `CN(C)C(=O)N1CCN(C(=O)c2ccc(Cl)c(Cl)c2)C(C)(C)C1` belongs 14.1%; to `CN1CCC(N(C)C[C@H]2CC[C@@H](Cc3ccc4c(cnn4C)c3)O2)CC1`, 14.9%; to `CCC1=NC(SCC(=O)c2ccc(C)cc2)c2cc(CC)sc2N1` (centres undefined), 39.1%.
Take `COCCNC(=O)CCN1C(=O)CC2(CCCC2)C1=O`: the INHIBITION came out at 29%.
To `CCc1noc(C(C)N(C)CC(=O)Nc2cccc(C)n2)n1` (centres undefined) belongs -29.2%; to `COCCN1CCN(S(C)(=O)=O)Cc2ccc(C)nc21`, 16.9%.
In the case of `COCCN1C[C@H]2[C@@H](C1)N(C(=O)CCc1ccccc1)CC[C@H]2OC` it was -14.1%.
Regarding `O=C(O)c1cc(Br)cnc1OCC1CC1`, the INHIBITION is given as 14.4%.
For `Cc1cnc(CN(C)C2CCN(Cc3ccc(Cl)s3)C2)o1` (centres undefined), the INHIBITION was found to be 60%.
In the case of `OC[C@H]1CCCN1c1nccc(-c2cncnc2C2CCCCC2)n1` it was 64.9%; in that of `Cc1cnn(CC2CCCCN2C(=O)c2c(C)noc2C)c1` (centres undefined), 11.4%; in that of `CCOCCN1CCN(Cc2nc(C3CC3)no2)CC1CC` (centres undefined), 38.7%.
In the case of `c1cncc(-n2cnnc2CC2CCNCC2)c1` it was 8.08%.
Regarding `CC(C(=O)N1CCCN(Cc2cnn(C(C)C)c2)CC1)n1ccnc1` (centres undefined), the INHIBITION was found to be 48.1%.
On to `O=C(c1ccc2c(c1)OCCCO2)N1CCCC(n2cccn2)C1` (centres undefined), for which the INHIBITION stood at 7.12%.
To `Cc1cc(C)n(CNc2nonc2C(N)=O)n1` belongs 44.1%; to `COCCN(C)c1ccc(NCc2ccsc2)nc1`, 80.8%; to `COc1ccc(N2CCC(N(C)C(=O)C(C)SC)CC2)cc1` (centres undefined), 60.4%.
To `Cc1nn(C)c(C)c1C1COCCN1c1ncnc2sccc12` (centres undefined) belongs -7.11%.
`CC(C)n1cc(C(=O)N2CCC(n3cc(C(C)(C)C)nn3)CC2)cn1`: the INHIBITION is on record as 29.8%.
To `O=C(O)c1ccc(C2CCCN(Cc3ccc(-c4cc[nH]n4)o3)C2)cc1` (centres undefined) belongs -10.4%; to `Cc1ccn(-c2ccccc2NCc2cscn2)n1`, 52.4%; to `CC(=O)N1CCC(c2nn(C)c(=O)n2-c2ccccc2)CC1`, 35.2%.
Turning to `Cn1nnc(NCc2ccc(OCc3ccc(Cl)cc3)cc2)n1`, the INHIBITION is -47.4%.
With `Cc1nn(C)c2cn(C(C)C(=O)NCc3cccnc3)nc12` (centres undefined), the INHIBITION is given as -2.37%.
Turning to `CCCc1nc(CNCC2CCCN2c2cccnn2)no1` (centres undefined), the INHIBITION is 59%.
In the case of `O=C(Nc1cnccn1)[C@@H]1COC[C@H]2CN(c3ncc(F)cn3)C[C@H]21` it was -22.7%; in that of `Cc1ccc(NC(=O)N(CCO)Cc2ccsc2)cc1`, -71.5%.
As for `CC(C)C(=O)NS(=O)(=O)c1ccc2c(c1)N(C)CCC2`, the INHIBITION was found to be 39.2%.
In the case of `CCN1CCOC(CNCc2csc(C)n2)C1` (centres undefined) it was -65.3%.
In the case of `CC(Cn1cccn1)NC(=O)CCC(=O)c1cccs1` (centres undefined) it was -13.5%.
In the case of `Cc1ccc(C(=O)N2CCCC(Nc3ccc(F)cc3)C2)cc1` (centres undefined) it was 36%.
Take `CC(=O)N1CC[C@@H]2CN(C(=O)c3ccco3)CCO[C@@H]2C1`: the INHIBITION is on record as 48.3%.
To `Cc1ccccc1C(=O)NC[C@@H]1CCN(C(=O)CN2CCCC2)C[C@H]1O` belongs 44.3%; to `FC(F)(F)c1ccccc1CCC1CCCN(Cc2cscn2)C1` (centres undefined), 76.7%; to `CC(C1CCN(Cc2c(Cl)cncc2Cl)CC1)N1CCN(C)CC1` (centres undefined), 51.3%.
In the case of `CCN(C)c1ncnc2c1CCN(C(=O)c1cccn1C)CC2` it was 52%; in that of `Cc1cccc(C)c1-c1cc(NCCO)nc2[nH]ccc12`, 45%; in that of `Cc1nc(CC(=O)NS(=O)(=O)c2cccc3cnccc23)cs1`, 6.33%.
As to `COc1ccccc1CN1C[C@@H]2COC[C@]2(COc2cccnc2)C1`, the INHIBITION is listed as -8.94%.
On to `COc1ccc(CN2C[C@H]3CC[C@](O)(c4ccc(C)cn4)[C@H]3C2)c(F)c1`, for which the INHIBITION is on record as 27.3%.
In the case of `CC(C(=O)N1CCCCCC1)N1CCN(Cc2nccn2C)CC1` (centres undefined) it was 37.4%.
In the case of `Cc1cnn(C2CCCN(C(=O)c3cccc(-n4cnnn4)c3)C2)c1` (centres undefined) it was 14.75%; in that of `Cc1ncc2c(n1)CN(Cc1nc(-c3ccsc3)no1)CC2`, 21%; in that of `c1nc2c(c(NCCCn3cncn3)n1)CCN(CC1CCOC1)CC2` (centres undefined), 31.6%.
To `O=C(CNc1ccc(OC2CCOC2)cc1)NCc1cccs1` (centres undefined) belongs 59.8%; to `CCOC(=O)N1CCC(OC)c2ccccc2N(CC(=O)NC)C(=O)C1` (centres undefined), 42.7%; to `CSc1cc2c(cc1NC(=O)NCc1ccncc1)OCCO2`, 8.4%.
As for `Cn1cc(CN2CCCN(C(=O)c3cn4ccccc4n3)CC2)cn1`, the INHIBITION is given as 56.6%.
To `C=Cn1ncc(CN2C[C@@H]3C[C@@H](O)CN3C[C@@H]2Cc2ccccc2)c1C` belongs 42.6%; to `CCn1ccnc1CN1CCN(Cc2cccc(C#N)c2)CC1`, 68.8%.
As for `COCCNC(=O)c1cc(C(C)C)nc(N2CCCC2)n1`, the INHIBITION was 16.8%.
To `COc1ccc(-c2noc(C(CC(C)C)N3CCCCC3=O)n2)cn1` (centres undefined) belongs 51.7%; to `CCC1CN(C(=O)c2cccc(OCc3cscn3)c2)CCO1` (centres undefined), 32.025%.
For the compound `CC1(c2nccs2)CCN(C(=O)CCN2CCOCC2)CC1`, the INHIBITION was 23.3%.
As to `Cc1ncsc1CN1CCn2c(COc3cccnc3)cnc2C1C` (centres undefined), the INHIBITION was 58.7%.
In the case of `CC(C)c1ccc(S(=O)(=O)NC2(CC(N)=O)CCC2)cc1` it was 37.7%; in that of `O=C1CSC(c2ccccc2)c2c(n(C3CCOCC3)[nH]c2=O)N1` (centres undefined), 32.2%; in that of `CN(Cc1cncnc1)[C@H]1CN(C(=O)c2ccco2)[C@@H]2CCCO[C@@H]21`, -35.8%.
Regarding `Cc1nc2c(c(NCc3ccccc3)n1)CCN(C(=O)NC(C)C)CC2`, the INHIBITION came out at 66.1%.

These data come from ChEMBL document CHEMBL4513216, “Probing the Open Global Health Chemical Diversity Library for Multistage-Active Starting Points for Next-Generation Antimalarials” (ACS Infect Dis, 2020).
